In publication PMC8769072, “Proteome‐scale mapping of binding sites in the unstructured regions of the human proteome” (Molecular Systems Biology, 2022):

B1: MYLK, Q15746 (peptide)
chain: PTAPIFLQGLSDLKVM
B2: PRRC1, Q96M27 (peptide)
chain: PSAPLPFVPPPAVPSV
B3: ZNF589, Q86UQ0 (peptide)
chain: EVHTAPSAPLAFGSQQ
B4: PLCH2, O75038 (peptide)
chain: ATGSDPLWQRLEPAGH
B5: ATP10D, Q9P241 (peptide)
chain: GAMAVTANPPSNPYWI
B6: TRIM47, Q96LD4 (peptide)
chain: PSALPSVPEPSAPAAP
B7: MFSD6, Q6ZSS7 (peptide)
chain: VTLPTAPNMNSEPTLQ
B8: MDC1, Q14676 (peptide)
chain: PTAPELRPSTSTDRPV
B9: CSB-PGBD3, P0DP91 (peptide)
chain: YLSFRSVGDGLSTSAV
B10: FZD5, Q13467 (peptide)
chain: MARPDPSAPPSLLLLL
B11: GUCY1B2, O75343 (peptide)
chain: VQPSAPEHSSLASWLL
B12: DCAF1, Q9Y4B6 (peptide)
chain: AVGASAPSAPTAHPQP
B13: BSN, Q9UPA5 (peptide)
chain: HDATASSSSAAATVRA
B14: TSC22D2, O75157 (peptide)
chain: PSVPSVSTTSVTMPNV
B15: CDH3, P22223 (peptide)
chain: ANTDPTAPPYDTLLVF
B16: FOXP1, Q9H334 (peptide)
chain: SLPHTPTTPTAPLTPV
B17: ANTXR1, Q9H6X2 (peptide)
chain: PSAPTPPIPSPPSTLP
B18: E2F3, O00716 (peptide)
chain: LPSAPGAEQTAGSLLY
B19: CBX6, O95503 (peptide)
chain: LLPETVSPSAPSWREP
B20: PIP4P1, Q86T03 (peptide)
chain: AGPGGGLTPSAPPYGA
B21: STOX1, Q6ZVD7 (peptide)
chain: SVAKAVQASAPADERI
B22: SRCAP, Q6ZRS2 (peptide)
chain: NLSLTPSAPSLTLEAG
B23: SIX4, Q9UIU6 (peptide)
chain: LSNSESKATSSLMMLD
B24: GGA3, Q9NZ52 (peptide)
chain: DAPLLQPSAPSSSSSQ
B25: BEST1, O76090 (peptide)
chain: PLEPSAPSKLHSVTGI
B26: NEO1, Q92859 (peptide)
chain: VVVPSAPEVQETTRML
B27: SSFA2, P28290 (peptide)
chain: LTPTAPSRTGSVQTPP
B28: YLPM1, P49750 (peptide)
chain: TAAIPSAPVLPPPPVH
B29: UTRN, P46939 (peptide)
chain: SQPSAPDFVQRGFDSF
B30: YLPM1, P49750 (peptide)
chain: GSIVRPSAPPARSSVP
B31: FOXP4, Q8IVH2 (peptide)
chain: MMVESASETIRSAPSG
B32: RSF1, Q96T23 (peptide)
chain: EEDADTMRLQPIGRDK
B33: KMT2D, O14686 (peptide)
chain: KPSAPPAPELNNSLHP
B34: EME1, Q96AY2 (peptide)
chain: AEASAPPAPELFSPPV
B35: INF2, Q27J81 (peptide)
chain: VGAKALPTAPPPPPLP
B36: ATOH8, Q96SQ7 (peptide)
chain: APSAPPAPPAPPESTV
B37: PKNOX2, Q96KN3 (peptide)
chain: VPSAPIDPQAQLEADK
B38: EP300, Q09472 (peptide)
chain: PTPTAPLLPPQPATPL
B39: NPIPA3, F8WFD2 (peptide)
chain: EALLTPLPPSAPPSVD
B40: GPRC5B, Q9NZH0 (peptide)
chain: EMAVVLNGGTIPTAPP
B41: TET1, Q8NFU7 (peptide)
chain: SLMPSAPHPVKEASPG
B42: SUFU, Q9UMX1 (peptide)
chain: GPTAPPAPGPTAPPAF
B43: TACC2, O95359 (peptide)
chain: PSAAEHIVSPSAPAGD
B44: UBAP1, Q9NZ09 (peptide)
chain: VPNMPSAPQAYSELQM
B45: SH3BP2, P78314 (peptide)
chain: PQLPHLQRSPPDGQSF
B46: RTTN, Q86VV8 (peptide)
chain: DAASSSGSSSHAHVNS
B47: TMEM131L, A2VDJ0 (peptide)
chain: AEPSAPSLPAGPTGVE
B48: KLC4, Q9NSK0 (peptide)
chain: MSGLVLGQRDEPAGHR
B49: MGAM2, Q2M2H8 (peptide)
chain: DSTVHTSATAPTYIAN
B50: LINC01547, P58512 (peptide)
chain: GTREDPAGQETTAITN
B51: SHKBP1, Q8TBC3 (peptide)
chain: EHAELAPPAPSAPSWG
B52: CHD7, Q9P2D1 (peptide)
chain: PTAPPLQPHPGLHHQS
B53: AMOTL1, Q8IY63 (peptide)
chain: ARQEPQGQEHQVDNTV
B54: ZFHX4, Q86UP3 (peptide)
chain: PSAPPQVQLPVSLDLP
B55: MDC1, Q14676 (peptide)
chain: PVVPTAPELQPSTSTD
B56: POLE, Q07864 (peptide)
chain: PSAPDMEDFGLVKLPH
B57: WASH4P, A8MWX3 (peptide)
chain: EVLASAPPLPPSTAAP
B58: DENND1A, Q8TEH3 (peptide)
chain: PTLQPSAPQQARDPFE
B59: CABIN1, Q9Y6J0 (peptide)
chain: VTVVPTAPDPVPADSV
B60: LRRFIP1, Q32MZ4 (peptide)
chain: EEQAGTVASAPLGHSD
B61: MAP4K4, O95819 (peptide)
chain: TSVVGFSADGMRPEAI
B62: CCDC168, Q8NDH2 (peptide)
chain: LSRTFLSIPSAPPLYL

What follows are binders tested against TSG101 1-145, Q99816.
Sequence of TSG101 1-145, Q99816 (Q99816 1-145): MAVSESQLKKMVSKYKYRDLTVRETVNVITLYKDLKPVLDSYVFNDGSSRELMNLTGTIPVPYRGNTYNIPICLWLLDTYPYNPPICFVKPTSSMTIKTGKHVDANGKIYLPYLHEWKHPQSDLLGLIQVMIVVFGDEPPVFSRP
For B1, the “selected by phage display” value was “confidence 3 (active)”. B2 was tested, and the “selected by phage display” value was “confidence 4 (active)”. With B3 the “selected by phage display” value was “confidence 3 (active)”. B5 was tested, and the “selected by phage display” value was “confidence 2 (active)”. With B6 the “selected by phage display” value was “confidence 3 (active)”. In the case of B7, the “selected by phage display” value is reported as “confidence 3 (active)”. With B8 the “selected by phage display” value was “confidence 3 (active)”. For B10, the “selected by phage display” value was “confidence 2 (active)”. B11 was tested, and the “selected by phage display” value was “confidence 4 (active)”. B12 was tested, and the “selected by phage display” value was “confidence 2 (active)”. B15 was tested, and the “selected by phage display” value was “confidence 2 (active)”. For B16, the “selected by phage display” value was “confidence 3 (active)”. B17 was tested, and the “selected by phage display” value was “confidence 2 (active)”. In the case of B18, the “selected by phage display” value is reported as “confidence 2 (active)”. With B19 the “selected by phage display” value was “confidence 3 (active)”. B20 was tested, and the “selected by phage display” value was “confidence 3 (active)”. With B21 the “selected by phage display” value was “confidence 3 (active)”. For B22, the “selected by phage display” value was “confidence 3 (active)”. For B24, the “selected by phage display” value was “confidence 2 (active)”. With B25 the “selected by phage display” value was “confidence 3 (active)”. B26 was tested, and the “selected by phage display” value was “confidence 2 (active)”. B27 was tested, and the “selected by phage display” value was “confidence 4 (active)”. With B28 the “selected by phage display” value was “confidence 4 (active)”. For B29, the “selected by phage display” value was “confidence 2 (active)”. In the case of B30, the “selected by phage display” value is reported as “confidence 2 (active)”. In the case of B33, the “selected by phage display” value is reported as “confidence 3 (active)”. B34 was tested, and the “selected by phage display” value was “confidence 2 (active)”. In the case of B35, the “selected by phage display” value is reported as “confidence 3 (active)”. In the case of B36, the “selected by phage display” value is reported as “confidence 3 (active)”. B37 was tested, and the “selected by phage display” value was “confidence 2 (active)”. With B38 the “selected by phage display” value was “confidence 2 (active)”. With B39 the “selected by phage display” value was “confidence 3 (active)”. B40 was tested, and the “selected by phage display” value was “confidence 4 (active)”. In the case of B41, the “selected by phage display” value is reported as “confidence 3 (active)”. With B42 the “selected by phage display” value was “confidence 2 (active)”. In the case of B43, the “selected by phage display” value is reported as “confidence 2 (active)”. In the case of B44, the “selected by phage display” value is reported as “confidence 3 (active)”. For B47, the “selected by phage display” value was “confidence 3 (active)”. With B49 the “selected by phage display” value was “confidence 3 (active)”. B51 was tested, and the “selected by phage display” value was “confidence 3 (active)”. B52 was tested, and the “selected by phage display” value was “confidence 4 (active)”. For B54, the “selected by phage display” value was “confidence 2 (active)”. With B55 the “selected by phage display” value was “confidence 3 (active)”. In the case of B56, the “selected by phage display” value is reported as “confidence 2 (active)”. For B57, the “selected by phage display” value was “confidence 3 (active)”. For B58, the “selected by phage display” value was “confidence 2 (active)”. With B59 the “selected by phage display” value was “confidence 3 (active)”. With B60 the “selected by phage display” value was “confidence 4 (active)”. With B62 the “selected by phage display” value was “confidence 2 (active)”.

Each binder was assayed against TNKS 174-649, O95271.
Sequence of TNKS 174-649, O95271 (O95271 174-649): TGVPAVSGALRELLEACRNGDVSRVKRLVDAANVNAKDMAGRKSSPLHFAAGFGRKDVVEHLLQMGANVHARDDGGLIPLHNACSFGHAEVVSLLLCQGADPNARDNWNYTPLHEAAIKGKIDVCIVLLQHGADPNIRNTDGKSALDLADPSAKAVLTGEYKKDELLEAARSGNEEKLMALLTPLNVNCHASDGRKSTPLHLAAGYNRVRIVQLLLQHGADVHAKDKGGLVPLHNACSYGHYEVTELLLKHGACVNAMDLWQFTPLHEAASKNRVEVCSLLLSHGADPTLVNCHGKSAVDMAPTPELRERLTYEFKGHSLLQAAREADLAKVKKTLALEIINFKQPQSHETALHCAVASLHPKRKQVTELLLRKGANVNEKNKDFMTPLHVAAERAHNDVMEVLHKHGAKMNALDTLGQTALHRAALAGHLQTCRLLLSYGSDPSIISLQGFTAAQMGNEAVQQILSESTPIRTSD
B4 was tested, and the “selected by phage display” value was “confidence 4 (active)”. With B9 the “selected by phage display” value was “confidence 3 (active)”. With B31 the “selected by phage display” value was “confidence 3 (active)”. B32 was tested, and the “selected by phage display” value was “confidence 3 (active)”. With B45 the “selected by phage display” value was “confidence 2 (active)”. In the case of B48, the “selected by phage display” value is reported as “confidence 2 (active)”. With B50 the “selected by phage display” value was “confidence 2 (active)”. In the case of B53, the “selected by phage display” value is reported as “confidence 3 (active)”. For B61, the “selected by phage display” value was “confidence 2 (active)”.

The binders below were run against USP7 53-206, Q93009.
Sequence of USP7 53-206, Q93009 (Q93009 53-206): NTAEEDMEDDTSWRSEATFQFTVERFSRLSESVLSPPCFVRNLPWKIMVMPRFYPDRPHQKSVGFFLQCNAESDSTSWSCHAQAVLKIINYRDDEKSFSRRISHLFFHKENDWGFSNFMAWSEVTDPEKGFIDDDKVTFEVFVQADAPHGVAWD
For B13, the “selected by phage display” value was “confidence 4 (active)”. In the case of B14, the “selected by phage display” value is reported as “confidence 4 (active)”. For B23, the “selected by phage display” value was “confidence 2 (active)”. B46 was tested, and the “selected by phage display” value was “confidence 3 (active)”.
